Source: PubChem BioAssay AID2314 (National Center for Advancing Translational Sciences (NCATS), 2010)
About 37,000 (12%) of roughly 300,000 compounds were called active. Many of the other results were omitted from the sample, so actives are more common in it than they were. Values without a mark were called inactive. Cut-off read from the data, not from the text of the source: active = max response mostly above about 13% (no sharp cut-off); inactive = mostly below about 14%.

Test: Cycloheximide Counterscreen for Small Molecule Inhibitors of Shiga Toxin; note: read at 38.3 µM for the half of the compounds with a filed dose; 0% is about no effect
Conditions: cell reporter, cycloheximide protein synthesis inhibition counterscreen; stronger effect = higher value
`Cn1c(=NC(=O)C2CC2)sc2cc(F)cc(F)c21` gave a max response of -0.185%.
`O=C(NCc1ccccc1Cl)C1CCN(S(=O)(=O)c2cccc3nonc23)CC1` showed a max response of 7.56%.
`Cc1cccc(NC(=O)Nc2cccc(Oc3c(F)c(F)c(F)c(F)c3F)c2)c1` showed a max response of 7.92%.
Work on `COc1ccc(C)cc1S(=O)(=O)N1CCN(S(=O)(=O)c2cc(C(=O)O)ccc2C)CC1` yielded a max response of 1.26%.
With `CC(C)C(C)(C#N)NC(=O)CSc1nc2scc(-c3ccccc3)c2c(=O)[nH]1` (centres undefined) the max response was -4.09%.
Compound `COc1cc([C@H](Cc2ccccc2)NC(C)=O)oc(=O)c1` has a max response of -1.33%.
For `COc1ccccc1N1CCN(c2ncnc3sc(C)c(-c4ccccc4)c23)CC1`, the max response was 23.3%.
In the case of `Cc1ccc(NC(=S)N(CCCN2CCC(C)CC2)Cc2ccco2)cc1`, the max response is reported as -1.16%.
In the case of `O=C(Nc1ccc(Cl)cc1)OCc1cc(-c2ccccc2)on1`, the max response is reported as 22.5% (active).
For `O=S(=O)(c1ccc(Br)cc1)N1CCC(c2nc3ccccc3[nH]2)CC1`, the max response was -3.07%.
In the case of `COC(=O)C1=C(C)N(C)C(=O)NC1c1ccc([N+](=O)[O-])o1` (centres undefined), the max response is reported as -2.81%.
In the case of `COc1ccc(NC(=O)C/C(C)=N/NC(=O)c2cnccn2)cc1Cl`, the max response is reported as 53.7% (active).
With `O=C(Nc1ccc2c(c1)OCCO2)c1ccncc1` the max response was 33.1% (active).
Compound `O=C(Nc1c(-c2ccccc2)nc2c(Br)cc(Br)cn12)c1ccco1` has a max response of 14.7%.
`COc1cc(/C=C/C(=O)OCC(=O)N2CCOCC2)ccc1OCC#N` gave a max response of -1.28%.
Work on `CC(C)CNC(=S)NNC(=O)c1nn(C)cc1Cl` yielded a max response of -2.88%.
With `Cc1ccc(-c2noc(-c3ccccc3C(=O)NCC3CCCO3)n2)cc1` (centres undefined) the max response was 27.2% (active).
`COc1ccc(NC(=O)CCC(=O)Nc2nnc(C3CCCCC3)s2)cc1` showed a max response of -3.75%.
Work on `Cc1ccc(-c2noc(CCC(=O)Nc3ccccc3N3CCN(C)CC3)n2)cc1` yielded a max response of 3.85%.
In the case of `O=C(O)c1ccc2c(=O)n3c(nc2c1)/C(=C/c1ccc(OC(F)F)cc1OC(F)F)CC3`, the max response is reported as 1.3%.
Compound `O=S(=O)(c1ccc(F)cc1)N1CCN=C1SCc1cccc(F)c1` has a max response of 7.74%.
For `O=[N+]([O-])c1cc(S(=O)(=O)Nc2cccc(Cl)c2)ccc1N=Nc1c(O)[nH]c2ccccc12`, the max response was -1.65%.
`Cc1cc(=O)oc2c3c(cc(OCC(=O)NCc4ccccn4)c12)OC(C)(C)CC3` gave a max response of -2.86%.
`CCn1cc(C(=O)OCC(=O)Nc2cccc(C)c2)c(=O)c2ccc(C)nc21` gave a max response of -2.42%.
In the case of `O=S(=O)(NCCc1csc(-c2ccccc2)n1)c1cccnc1`, the max response is reported as 19.7% (active).
`COCCCNS(=O)(=O)c1cccc(S(=O)(=O)c2cccc(S(=O)(=O)NCCCOC)c2)c1` showed a max response of -2.51%.
In the case of `O=C(NCCc1ccccc1)C1CC1`, the max response is reported as 13%.
Compound `Cc1cccc(-c2nc(CS(=O)CC(=O)NC(C)CCc3ccccc3)c(C)o2)c1` (centres undefined) has a max response of -0.794%.
For `COC(=O)c1c(C)[nH]c(C)c1-c1ccc([N+](=O)[O-])cc1`, the max response was -6.3%.
For `COc1ccc(OCCCCN2CCC(C)CC2)cc1`, the max response was -5.4%.
In the case of `O=C1CSC(=S)N1/N=C/c1ccc(O)c([N+](=O)[O-])c1`, the max response is reported as 2.96%.
`CCSc1nc2sc3c(c2c(=O)[nH]1)CC(C)(C)OC3` gave a max response of 0.89%.
Work on `CCC(C)(C)n1nnnc1CN1CCN(c2nc3ccc(C)cc3cc2C#N)CC1` yielded a max response of -1.82%.
For `CC12CCC(C(=O)N(NC(=O)c3ccccc3O)C1=O)C2(C)C` (centres undefined), the max response was 11.2% (active).
In the case of `COc1ccc(N2CCN(C(=O)CCc3nc(-c4ccc(C)cc4)no3)CC2)cc1`, the max response is reported as -3.69%.
`Cc1ccc(-c2nn(-c3cccc(F)c3)cc2CNCCc2ccncc2)o1` gave a max response of 5.75%.
`CCCc1ccc(OCc2ccc(C(=O)N/N=C/c3cccc([N+](=O)[O-])c3)o2)c(OC)c1` gave a max response of -2.18%.
With `COc1ccc(-c2nc3n(c2Br)CCC3)cc1` the max response was 45.3% (active).
Compound `COc1cc(CNC2CCCC2)c(Br)cc1OCc1ccccc1` has a max response of 7.1%.
With `CCOC(=O)CC1(NC(=O)c2cc(COc3cncc(Cl)c3)on2)CCCCC1` the max response was 11.2% (active).
With `CC(=O)Nc1ccc(S(=O)(=O)N(C)c2nc3ccccc3nc2Cl)cc1` the max response was 18%.
For `Cc1ccc(-c2nc(-c3ccncc3)no2)c(C)c1`, the max response was 43.8% (active).
`COc1ccc(NC(=O)C(Br)C(C)C)cc1` (centres undefined) showed a max response of 10.3%.
In the case of `O=C(COC(=O)c1cc2c(s1)CCCC2)NCc1ccccc1Cl`, the max response is reported as -0.034%.
In the case of `c1ccc(-c2csc(N3CCc4ccccc4C3)n2)cc1`, the max response is reported as 36.5% (active).
Work on `O=C(c1cc(Cl)cc(Cl)c1)N1CCC(=O)N(C(COCc2ccccc2)Cc2ccccc2)CC1` (centres undefined) yielded a max response of -1.19%.
`O=C(NCCCO)c1cc2c([nH]c3ccccc32)c(-c2ccc(F)cc2)n1` gave a max response of 1.63%.
`COc1ccc(CC(=O)Nc2ccccc2NC(=O)c2ccco2)cc1OC` showed a max response of 6.8%.
In the case of `Cc1cc(NC(=O)CSCc2ccccc2C)no1`, the max response is reported as 12.4%.
Work on `COc1ccc(S(=O)(=O)NNC(=O)Nc2ccc(C)cc2)c(OC)c1` yielded a max response of 0.87%.
`CC(C)CNS(=O)(=O)c1ccc(C(=O)Nc2ccc3c(c2)OCO3)cc1` gave a max response of -0.729%.
Compound `Nc1ccc(C(=O)Nc2ccccc2N)cc1` has a max response of 5.95%.
With `Cc1ccc(/C([O-])=C(/C(=S)NCc2ccco2)[n+]2ccccc2)cc1[N+](=O)[O-]` the max response was -1.29%.
Compound `CCOC(=O)N1CCN(CCC(=O)Nc2ccccc2)CC1` has a max response of -2.64%.
In the case of `CCOc1cc(C2C(C(=O)c3ccco3)=C(O)C(=O)N2Cc2ccccc2)ccc1O` (centres undefined), the max response is reported as 4.82%.
For `Cc1ccc(-c2nn(-c3ccccc3)cc2/C=C2\SC(=S)N(CCCCCC(=O)O)C2=O)o1`, the max response was 1.36%.
Work on `COc1ccc(C(=O)O)cc1S(=O)(=O)NCc1cccnc1` yielded a max response of 1.18%.
Work on `COC(=O)C1=C(O)/C(=C/c2ccc(OCC(=O)Nc3ccccc3)cc2)N=C1C` yielded a max response of -5.16%.
`O=C(CCCN1C(=O)/C(=C/c2cccs2)SC1=S)Nc1ccc(O)cc1` gave a max response of 8.82%.
